ChEMBL document CHEMBL1961873, “Compounds: GSK PKIS; Assays: Nanosyn kinase panel” (2012)

What follows are molecules tested against T1, 3-phosphoinositide-dependent protein kinase 1 (Homo sapiens) (UniProt O15530). Conditions: at 0.1 µM.
T1 sequence (whole entry): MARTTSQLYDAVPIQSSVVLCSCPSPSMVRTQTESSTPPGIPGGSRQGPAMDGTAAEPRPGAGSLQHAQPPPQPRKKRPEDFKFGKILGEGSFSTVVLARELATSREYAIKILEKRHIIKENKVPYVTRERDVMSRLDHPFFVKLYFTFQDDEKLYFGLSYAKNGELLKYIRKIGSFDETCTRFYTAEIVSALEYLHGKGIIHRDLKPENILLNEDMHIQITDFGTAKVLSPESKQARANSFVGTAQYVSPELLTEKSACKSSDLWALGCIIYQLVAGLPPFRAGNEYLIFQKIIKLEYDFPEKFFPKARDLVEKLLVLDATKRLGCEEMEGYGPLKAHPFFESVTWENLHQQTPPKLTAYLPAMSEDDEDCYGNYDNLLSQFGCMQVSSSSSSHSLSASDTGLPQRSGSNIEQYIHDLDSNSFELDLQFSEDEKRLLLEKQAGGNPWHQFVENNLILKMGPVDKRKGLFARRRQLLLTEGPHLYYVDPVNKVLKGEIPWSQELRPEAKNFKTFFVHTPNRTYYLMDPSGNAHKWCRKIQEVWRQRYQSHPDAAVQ
Molecule `O=C(Nc1ccc(Oc2ccc3[nH]c(NC(=O)c4ccco4)nc3c2)cc1)Nc1cc(C(F)(F)F)ccc1F` has an inhibition of 2.37%.
`Cc1ccc(Nc2ccnc(Nc3cccc(C(N)=O)c3)n2)cc1O` gave an inhibition of 2.89%.
In the case of `CCCN1CCCC(c2ccc(Nc3nc(Nc4cc(F)ccc4C(N)=O)c4cc[nH]c4n3)c(OC)c2)C1` (stereo not drawn), the inhibition is reported as 2.08%.
For `CC(C)c1ccc2c(c1)NC(=O)/C2=N/Nc1ccc(S(N)(=O)=O)cc1`, the inhibition was 0.82%.
Work on `NS(=O)(=O)c1ccc(-c2cc3ccncc3cc2OCc2ccccc2)cc1` yielded an inhibition of 3.11%.
In the case of `CN1CCN(C(=O)c2ccc(NC(=O)Nc3ccc(N(C)c4ccnc(Nc5ccc(CS(C)(=O)=O)cc5)n4)cc3)cc2)CC1`, the inhibition is reported as 1.6%.
Work on `CN(c1ccc(NC(=O)Nc2ccc(OC(F)(F)F)cc2)cc1)c1ccnc(Nc2cccc(S(N)(=O)=O)c2)n1` yielded an inhibition of 0.37%.
`CS(=O)(=O)CCNCc1nc(-c2ccc3ncnc(Nc4ccc(OCc5cccc(C(F)(F)F)c5)cc4)c3c2)cs1` was tested, and the inhibition was 0.07%.
Molecule `Nc1nccc(C#Cc2cncnc2Nc2ccc(OCc3cccc(F)c3)c(Cl)c2)n1` has an inhibition of 2.4%.
`COc1ccc(-c2nn3ncccc3c2-c2ccnc(Nc3cccc(C(F)(F)F)c3)n2)cc1` was tested, and the inhibition was -0.15%.
Molecule `Cc1cc(Cl)cc2c1NC(=O)C2=NNc1ccc(S(N)(=O)=O)cc1` has an inhibition of 0.95%.
For `Cc1ccc(O)cc1Nc1ccnc2ccc(S(C)(=O)=O)cc12`, the inhibition was 1.13%.
Work on `CCn1c(-c2nonc2N)nc2ccc(F)cc21` yielded an inhibition of -0.67%.
Molecule `COc1cc2ncnc(Nc3ccc4c(cnn4Cc4ccccc4)c3)c2cc1OC` has an inhibition of 0.98%.
`Cc1nc(-c2ccccc2)n2nc(NCCCN3CCOCC3)ncc12` was tested, and the inhibition was 2.52%.
Work on `OCc1ccc(-c2nc(-c3ccccn3)c(-c3ccc4c(c3)OCO4)[nH]2)cc1` yielded an inhibition of 3.18%.
Work on `[O-][S+]1CCN(Cc2ccc(-c3ccc4ncnc(Nc5ccc(OCc6ccccc6)c(Cl)c5)c4c3)o2)CC1` yielded an inhibition of 0.06%.
`Cc1ccc2c(-c3ccnc(Nc4cccc(C(F)(F)F)c4)n3)c(-c3ccccc3)nn2n1` showed an inhibition of 0.65%.
`CCOc1nccc2c1nc(-c1nonc1N)n2CC` was tested, and the inhibition was 1.85%.
`NS(=O)(=O)c1ccc(N/N=C2\C(=O)Nc3ccc(Cl)cc32)cc1` was tested, and the inhibition was 2.36%.
For `COc1cccc(-n2ncc3c(N/N=C/c4ccc(S(C)(=O)=O)cc4)ncnc32)c1`, the inhibition was 2.37%.
`CCS(=O)(=O)c1ccc(OC)c(Nc2nccc(N(C)c3ccc4c(C)n[nH]c4c3)n2)c1` gave an inhibition of -0.7%.
`Cc1ccc2c(c1)/C(=N/Nc1ccc(S(N)(=O)=O)cc1)C(=O)N2` showed an inhibition of 0.19%.
For `Cc1cc(O)cc(C)c1/C=C/c1cncc(C(=O)N(C)C)c1`, the inhibition was 4.18%.
With `O=C1Nc2ccccc2/C1=C/Nc1ccc2[nH]c(=O)[nH]c2c1` the inhibition was 9.34%.
Work on `COC(=O)c1ccc2c(c1)C(=Cc1cc(Br)c(O)c(Br)c1)C(=O)N2` yielded an inhibition of -0.14%.
With `NS(=O)(=O)c1cccc(-c2cc3ccncc3cc2OCc2ccccc2)c1` the inhibition was 0.97%.
`C[C@@H](Oc1cc(-n2cnc3ccc(OC[C@@H](O)CO)cc32)sc1C(N)=O)c1ccccc1Cl` gave an inhibition of 0.22%.
With `NC(=O)c1cccc(Nc2nccc(Nc3cccc(F)c3)n2)c1` the inhibition was -1.35%.
With `Cc1ccc(NC(=O)CC2CC2)cc1-c1ccc(C(=O)NCC2CC2)cc1` the inhibition was 1.84%.
`Cc1ccc(C(=O)NC2CC2)cc1-c1ccc2[nH]ncc2c1` was tested, and the inhibition was -3.15%.
Molecule `Nc1nccc(-c2c(-c3ccc(F)cc3)ncn2CCCN2CCOCC2)n1` has an inhibition of 0.38%.
`N#Cc1c(NC(=O)c2ccccc2F)sc2c1CCCC2` gave an inhibition of -1.52%.
`CN(C)CCCn1c(-c2nonc2N)nc2cnccc21` showed an inhibition of 1.51%.

Each molecule was assayed against cAMP-dependent protein kinase catalytic subunit alpha (Homo sapiens) (UniProt P17612). Conditions: at 0.1 µM.
For `O=C(Nc1ccc(Oc2ccc3[nH]c(NC(=O)c4ccco4)nc3c2)cc1)Nc1cc(C(F)(F)F)ccc1F`, the inhibition was -0.33%.
Work on `Cc1ccc(Nc2ccnc(Nc3cccc(C(N)=O)c3)n2)cc1O` yielded an inhibition of -1.93%.
`CCCN1CCCC(c2ccc(Nc3nc(Nc4cc(F)ccc4C(N)=O)c4cc[nH]c4n3)c(OC)c2)C1` (stereo not drawn) gave an inhibition of 2.2%.
For `CC(C)c1ccc2c(c1)NC(=O)/C2=N/Nc1ccc(S(N)(=O)=O)cc1`, the inhibition was 1.46%.
`NS(=O)(=O)c1ccc(-c2cc3ccncc3cc2OCc2ccccc2)cc1` showed an inhibition of 1.4%.
Molecule `CN1CCN(C(=O)c2ccc(NC(=O)Nc3ccc(N(C)c4ccnc(Nc5ccc(CS(C)(=O)=O)cc5)n4)cc3)cc2)CC1` has an inhibition of 1.2%.
With `CN(c1ccc(NC(=O)Nc2ccc(OC(F)(F)F)cc2)cc1)c1ccnc(Nc2cccc(S(N)(=O)=O)c2)n1` the inhibition was 1.4%.
`CS(=O)(=O)CCNCc1nc(-c2ccc3ncnc(Nc4ccc(OCc5cccc(C(F)(F)F)c5)cc4)c3c2)cs1` gave an inhibition of 1.46%.
`Nc1nccc(C#Cc2cncnc2Nc2ccc(OCc3cccc(F)c3)c(Cl)c2)n1` gave an inhibition of 1.49%.
With `COc1ccc(-c2nn3ncccc3c2-c2ccnc(Nc3cccc(C(F)(F)F)c3)n2)cc1` the inhibition was 2.04%.
With `Cc1cc(Cl)cc2c1NC(=O)C2=NNc1ccc(S(N)(=O)=O)cc1` the inhibition was 1.21%.
`Cc1ccc(O)cc1Nc1ccnc2ccc(S(C)(=O)=O)cc12` showed an inhibition of 3.25%.
With `CCn1c(-c2nonc2N)nc2ccc(F)cc21` the inhibition was 2.75%.
In the case of `COc1cc2ncnc(Nc3ccc4c(cnn4Cc4ccccc4)c3)c2cc1OC`, the inhibition is reported as 0.6%.
`Cc1nc(-c2ccccc2)n2nc(NCCCN3CCOCC3)ncc12` gave an inhibition of 2.1%.
For `OCc1ccc(-c2nc(-c3ccccn3)c(-c3ccc4c(c3)OCO4)[nH]2)cc1`, the inhibition was 1.99%.
`[O-][S+]1CCN(Cc2ccc(-c3ccc4ncnc(Nc5ccc(OCc6ccccc6)c(Cl)c5)c4c3)o2)CC1` gave an inhibition of 2.94%.
`Cc1ccc2c(-c3ccnc(Nc4cccc(C(F)(F)F)c4)n3)c(-c3ccccc3)nn2n1` showed an inhibition of 2.43%.
Molecule `CCOc1nccc2c1nc(-c1nonc1N)n2CC` has an inhibition of 3.12%.
`NS(=O)(=O)c1ccc(N/N=C2\C(=O)Nc3ccc(Cl)cc32)cc1` showed an inhibition of 3.49%.
`COc1cccc(-n2ncc3c(N/N=C/c4ccc(S(C)(=O)=O)cc4)ncnc32)c1` was tested, and the inhibition was -3.29%.
`CCS(=O)(=O)c1ccc(OC)c(Nc2nccc(N(C)c3ccc4c(C)n[nH]c4c3)n2)c1` gave an inhibition of 2.41%.
In the case of `Cc1ccc2c(c1)/C(=N/Nc1ccc(S(N)(=O)=O)cc1)C(=O)N2`, the inhibition is reported as 0.27%.
`Cc1cc(O)cc(C)c1/C=C/c1cncc(C(=O)N(C)C)c1` gave an inhibition of 1.98%.
Molecule `O=C1Nc2ccccc2/C1=C/Nc1ccc2[nH]c(=O)[nH]c2c1` has an inhibition of 2.27%.
Work on `COC(=O)c1ccc2c(c1)C(=Cc1cc(Br)c(O)c(Br)c1)C(=O)N2` yielded an inhibition of 1.68%.
Work on `NS(=O)(=O)c1cccc(-c2cc3ccncc3cc2OCc2ccccc2)c1` yielded an inhibition of 1.81%.
Molecule `C[C@@H](Oc1cc(-n2cnc3ccc(OC[C@@H](O)CO)cc32)sc1C(N)=O)c1ccccc1Cl` has an inhibition of -0.26%.
For `NC(=O)c1cccc(Nc2nccc(Nc3cccc(F)c3)n2)c1`, the inhibition was 1.44%.
For `Cc1ccc(NC(=O)CC2CC2)cc1-c1ccc(C(=O)NCC2CC2)cc1`, the inhibition was 1.31%.
Molecule `Cc1ccc(C(=O)NC2CC2)cc1-c1ccc2[nH]ncc2c1` has an inhibition of -2.46%.
`Nc1nccc(-c2c(-c3ccc(F)cc3)ncn2CCCN2CCOCC2)n1` showed an inhibition of 3.31%.
`N#Cc1c(NC(=O)c2ccccc2F)sc2c1CCCC2` gave an inhibition of -0.5%.
Work on `CN(C)CCCn1c(-c2nonc2N)nc2cnccc21` yielded an inhibition of 2.1%.
